# In the supplement of paper PMC11628255, “Interference of metal ions on the bioluminescent signal of firefly, Renilla, and NanoLuc luciferases in high-throughput screening assays” (Frontiers in Chemistry, 2024):
# ± gives the standard deviation of the averaged measurements.
# System: NanoLuc luciferase (NLuc)
# Assay: residual bioluminescent signal relative to negative control without GSH; higher = less interference (more residual luciferase signal)
# Details: screening conditions buffer
# Protocol: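 Selected metal salts at 3-4 concentrations tested on purified FLuc, NLuc or RLuc in screening buffer with 0, 0.2 or 2 mM glutathione added; 10 min enzyme pre-incubation at RT, luminescence 10 min after substrate. Signal normalised to negative control without GSH (% N_VALUE); triplicate wells.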
# [1] = metal salt concentration 1 mM, glutathione 0 mM
# [2] = metal salt concentration 1 mM, glutathione 0.2 mM
# [3] = metal salt concentration 1 mM, glutathione 2 mM
# [4] = metal salt concentration 0.001 mM, glutathione 0 mM
# [5] = metal salt concentration 0.001 mM, glutathione 0.2 mM
# [6] = metal salt concentration 0.001 mM, glutathione 2 mM
smiles,measurement,setting,value
O=[N+]([O-])[O-].O=[N+]([O-])[O-].[Cu+2] [copper(II) nitrate],residual bioluminescent signal,"metal salt concentration 0.0005 mM, glutathione 0 mM",104 ± 4.1%
same,residual bioluminescent signal,"metal salt concentration 0.0005 mM, glutathione 0.2 mM",106 ± 5.4%
same,residual bioluminescent signal,"metal salt concentration 0.0005 mM, glutathione 2 mM",89.3 ± 3.6%
same,residual bioluminescent signal,"metal salt concentration 0.017 mM, glutathione 0 mM",101 ± 7.7%
same,residual bioluminescent signal,"metal salt concentration 0.017 mM, glutathione 0.2 mM",104 ± 6.7%
same,residual bioluminescent signal,"metal salt concentration 0.017 mM, glutathione 2 mM",92.9 ± 4.8%
same,residual bioluminescent signal,"metal salt concentration 0.02 mM, glutathione 0 mM",86.4 ± 3.7%
same,residual bioluminescent signal,"metal salt concentration 0.02 mM, glutathione 0.2 mM",98 ± 2.7%
same,residual bioluminescent signal,"metal salt concentration 0.02 mM, glutathione 2 mM",84.1 ± 2.6%
same,residual bioluminescent signal,[1],0.661 ± 0.17%
same,residual bioluminescent signal,[2],1.03 ± 0.57%
same,residual bioluminescent signal,[3],68.9 ± 7.9%
O=[N+]([O-])[O-].[Ag+] [silver nitrate],residual bioluminescent signal,[4],98.9 ± 6.8%
same,residual bioluminescent signal,[5],102 ± 1.4%
same,residual bioluminescent signal,[6],90.9 ± 4.7%
same,residual bioluminescent signal,"metal salt concentration 0.0114 mM, glutathione 0 mM",15.6 ± 8%
same,residual bioluminescent signal,"metal salt concentration 0.0114 mM, glutathione 0.2 mM",106 ± 1.6%
same,residual bioluminescent signal,"metal salt concentration 0.0114 mM, glutathione 2 mM",85.33 ± 0.82%
same,residual bioluminescent signal,"metal salt concentration 0.05 mM, glutathione 0 mM",2.78 ± 0.95%
same,residual bioluminescent signal,"metal salt concentration 0.05 mM, glutathione 0.2 mM",107 ± 4.8%
same,residual bioluminescent signal,"metal salt concentration 0.05 mM, glutathione 2 mM",85.7 ± 1%
same,residual bioluminescent signal,[1],3.17 ± 0.68%
same,residual bioluminescent signal,[2],15.2 ± 5.5%
same,residual bioluminescent signal,[3],82.48 ± 0.71%
O=[N+]([O-])[O-].O=[N+]([O-])[O-].[Zn+2] [zinc nitrate],residual bioluminescent signal,[4],98.9 ± 6.3%
same,residual bioluminescent signal,[5],103 ± 6.2%
same,residual bioluminescent signal,[6],89.6 ± 2.3%
same,residual bioluminescent signal,"metal salt concentration 0.174 mM, glutathione 0 mM",50.9 ± 6%
same,residual bioluminescent signal,"metal salt concentration 0.174 mM, glutathione 0.2 mM",72.7 ± 2.8%
same,residual bioluminescent signal,"metal salt concentration 0.174 mM, glutathione 2 mM",77.5 ± 7.3%
same,residual bioluminescent signal,[1],34.2 ± 8.5%
same,residual bioluminescent signal,[2],42.1 ± 1.7%
same,residual bioluminescent signal,[3],63.9 ± 1.7%
same,residual bioluminescent signal,"metal salt concentration 5 mM, glutathione 0 mM",5.95 ± 1.4%
same,residual bioluminescent signal,"metal salt concentration 5 mM, glutathione 0.2 mM",7.9 ± 2.7%
same,residual bioluminescent signal,"metal salt concentration 5 mM, glutathione 2 mM",12.4 ± 2.1%
